Results taken from PubChem BioAssay AID1851 (National Center for Advancing Translational Sciences (NCATS), 2009).
Among all 16,000 compounds or so, about 4,000 (25%) were called active. Inconclusive results (about 26%) are left out. Not all results are given here. Values without a mark were called inactive. Calls follow the shape of the dose curve; as a rule, active = well fitted curve in the direction sought with a large enough effect; inconclusive = small, poorly fitted or top-dose-only effect, or effect the other way; inactive = no such curve, though single readings can be large or run the other way.

The molecules below were run against Cytochrome P450 2C9 (Homo sapiens) (UniProt P11712) (assay: Cytochrome panel assay with activity outcomes). Conditions: recombinant CYP, pro-luciferin dealkylation, luminescence, p450-cyp2c9; series mostly up to 57.1 µM.
% is scaled to controls: 0 for no effect and ±100 for the full control effect.

Chain of Cytochrome P450 2C9 (Homo sapiens) (P11712 whole entry, looked up): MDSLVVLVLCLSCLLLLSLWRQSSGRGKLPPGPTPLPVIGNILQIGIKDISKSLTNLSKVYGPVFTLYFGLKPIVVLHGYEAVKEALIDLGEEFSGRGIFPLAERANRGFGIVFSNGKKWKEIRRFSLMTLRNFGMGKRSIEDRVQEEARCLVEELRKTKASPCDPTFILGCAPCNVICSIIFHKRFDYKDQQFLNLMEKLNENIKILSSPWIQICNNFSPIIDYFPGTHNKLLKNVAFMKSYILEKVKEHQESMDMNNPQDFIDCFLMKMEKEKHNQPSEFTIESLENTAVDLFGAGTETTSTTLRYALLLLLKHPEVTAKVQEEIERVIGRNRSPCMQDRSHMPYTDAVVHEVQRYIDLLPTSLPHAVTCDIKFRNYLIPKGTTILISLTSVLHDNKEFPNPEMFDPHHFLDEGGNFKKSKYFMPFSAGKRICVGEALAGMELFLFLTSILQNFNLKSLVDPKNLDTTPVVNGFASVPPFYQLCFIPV

Structure (SMILES)	AC50	activity, negative = inhibition
COc1ccc(-c2noc(N(C)CC(=O)Nc3cccc(C(F)(F)F)c3)n2)cc1	5.01 µM (active)	–
CC[C@H](NC(C)C)[C@H](O)c1ccc(O)c(O)c1	inactive	–
C#CCCCO/N=C1/C[C@@H](O)[C@@H](O)[C@@H]2[C@@H]3C(=O)N(CCC(=O)OCC)C(=O)[C@H]3CC[C@H]12	–	12.8% [at 11.4 µM]
CC(N)=NCc1cccc(CN)c1	inactive	–
CCOC(=O)N1CCN(S(=O)(=O)c2ccc(C(=O)Nc3ccc(F)cc3F)cc2)CC1	15.8 µM (active)	–
COc1c2occc2c(OC)c2c(=O)cc(C)oc12	–	-22.4% [at 25.6 µM]
Cc1ccc(Cn2cnc3c(nnn3Cc3ccc(Cl)cc3)c2=O)cc1	inactive	–
CCOc1ccc(NC(=O)c2ccc(OC)cc2)cc1	inactive	–
CN1CCC(=C2c3ccccc3CC(=O)c3sccc32)CC1	inactive	–
CC[C@]1(C)CC(=O)NC1=O	inactive	–
Cc1noc(C)c1-c1ccc2ncnc(NC3CCNCC3)c2c1	–	14.5% [at 2.29 µM]
O=C(c1cnccn1)N1CCC2(CCN(Cc3nccs3)CC2)CC1	inactive	–
NC(=NCc1ccccc1)NC(=O)c1nc(Cl)c(N)nc1N	inactive	–
COc1ccc(C(NC(=O)c2ccc(-c3ccccc3)cc2)c2ccccc2)cc1 (stereo not drawn)	inactive	–
O=C(Nc1ccccc1N1CCN(C(=O)c2ccc(Cl)cc2)CC1)c1cc(Br)ccc1Cl	3.98 µM (active)	–
COc1ccc(OC)c(C2C(C(=O)Nc3nc4ccccc4s3)=C(C)NC3=C2C(=O)CCC3)c1 (stereo not drawn)	0.631 µM (active)	–
COc1ccc(C(=O)c2ccc(OC)c(OC)c2)cc1OC	11.2 µM (active)	–
CC(C)Nc1nc(NC(C)(C)C)nc(Oc2ccc(=O)n(-c3ccccc3)n2)n1	20 µM (active)	–
Cn1ccc2cc3c(cc21)CCN3C(=O)Nc1cccnc1	inactive	–
COc1ccccc1CNc1ncnc2ccc(-c3cccc(C#N)c3)cc12	–	-23.5% [at 2.29 µM]
CC(C)NNC(=O)c1ccncc1	inactive	–
O=c1[nH]c(=O)n([C@@H]2C[C@H](O)[C@H](CO)O2)cc1I	inactive	–
Cc1nc(SCC(=O)Nc2ccc3c(c2)OCCO3)c2oc3ccccc3c2n1	2 µM (active)	–
O=C(CCCc1ccccc1)N1CCN(c2ccc([N+](=O)[O-])cc2)CC1	inactive	–
C=CCn1c(SC(C)C(=O)NCc2ccc3c(c2)OCO3)nc2scc(-c3ccccc3)c2c1=O (stereo not drawn)	2.51 µM (active)	–

Structure (SMILES)	AC50	activity, negative = inhibition
CC(=O)Oc1cc(C(F)(F)F)ccc1C(=O)O	inactive	–
COc1ccccc1NC(=O)C1=C(C)Nc2nnnn2C1c1cccc(Br)c1 (stereo not drawn)	14.1 µM (active)	–
CC(C)NC(=O)N1CCCC2(CCN(C(=O)c3ccco3)CC2)C1	inactive	–
Cn1cccc1C(=O)N1CCC2(CC1)CN(c1ccncc1)C2	5.01 µM (active)	–
O=C(c1cc(C(F)(F)F)cc(C(F)(F)F)c1)N1CCC2(CC1)CN(c1ccccn1)C2	inactive	–
Cc1oncc1C(=O)Nc1ccc(C(F)(F)F)cc1	inactive	–
CN1CCN(c2nc(-c3ccccc3)cc(C(F)(F)F)n2)CC1	inactive	–
CC1=NN(c2ccccc2)C(=O)C1	inactive	–
O=C(CCc1nc(-c2ccccc2)c(-c2ccccc2)o1)OCc1ccc(Cl)cc1	22.4 µM (active)	–
COc1ccc(NC(=O)N2CCCC3(CCN(C(=O)c4cccn4C)CC3)C2)cc1	inactive	–
CC12CS(=O)(=O)CC1SC(=S)N2c1ccccn1 (stereo not drawn)	inactive	–
Cc1ccc(C)c(N2CCN(C(=O)c3ccc4nc(-c5ccco5)c(-c5ccco5)nc4c3)CC2)c1	7.08 µM (active)	–
COc1ccc2[nH]cc(CCNc3cc(-c4cccc(C#N)c4)ncn3)c2c1	–	-22.1% [at 2.29 µM]
CCOc1cc(/C=C2/C(=O)N(c3ccccc3)N=C2C)ccc1OC(=O)c1ccco1	0.631 µM (active)	–
COc1ccc(-n2c(=O)c(C)nc3cnc(N4CCNCC4)nc32)cc1	inactive	–
Cc1ccc2nc(/C(C#N)=C\c3ccc(OC(=O)c4cccs4)cc3)[nH]c2c1	2 µM (active)	–
CC1=NN(c2ccc(F)cc2)C(=O)C1C(c1cccc(O)c1)c1c(C)[nH]n(-c2ccc(F)cc2)c1=O (stereo not drawn)	4.47 µM (active)	–
Cc1nc2cnc(Oc3cccc(Cl)c3)nc2n(C2CC2)c1=O	12.6 µM (active)	–
Oc1ccccc1C1Nc2cccc3cccc(c23)N1	8.91 µM (active)	–
c1ccc(C2CCC(N3CCC(N4CCCCC4)CC3)CC2)cc1 (stereo not drawn)	inactive	–
Nc1ccc(Sc2cnn(-c3ccccc3)c(=O)c2Cl)cc1	1 µM (active)	–
Cc1nnc(SCC(=O)NCC2CCCCC2)n(N)c1=O	inactive	–
COc1ccc(-n2c(=O)c(-c3cccc(C#N)c3)nc3cnc(N4CCNCC4)nc32)cc1	inactive	–
CC1(C)SC(=S)N(Cc2ccc3c(c2)OCO3)C1N(O)C(=O)NC1CCCCC1 (stereo not drawn)	3.55 µM (active)	–
CC(=O)OC[C@@H]1O[C@@H](O/N=C2/C[C@@H](O)[C@@H](O)[C@@H]3[C@@H]4C(=O)N(C(C)(C)C)C(=O)[C@H]4CC[C@H]23)[C@H](OC(C)=O)[C@H](OC(C)=O)[C@@H]1OC(C)=O	–	2.66% [at 11.4 µM]

Structure (SMILES)	AC50	activity, negative = inhibition
Cc1noc(C)c1-c1ccc2ncnc(NCc3cccs3)c2c1	–	-7.45% [at 2.29 µM]
OCCNc1ncnc2nc[nH]c12	–	-11.4% [at 11.4 µM]
CCCCN1C(=O)CCC(C(=O)O)C1c1ccccc1 (stereo not drawn)	inactive	–
CC(C)C(=O)NCCc1nc2ccccc2n1CCCOc1ccc(Cl)cc1	3.16 µM (active)	–
Cc1nn2c3c(cnc2c1-c1ccccc1)C(=O)CC(c1ccccc1)C3 (stereo not drawn)	10 µM (active)	–
Cc1ccc(S(=O)(=O)N[C@H]2COC(=O)C/C=C\[C@@H](C)[C@H](NS(=O)(=O)c3ccc(C)cc3)COC(=O)C/C=C\[C@H]2C)cc1	–	0.307% [at 11.4 µM]
O=C(NCC1CCCO1)C1CCC(=O)N1CCc1ccccc1 (stereo not drawn)	inactive	–
Cc1ccc(Nc2ncccc2C(=O)NCc2cccs2)c(C)c1	15.8 µM (active)	–
Fc1cccc(C2NC(=S)NC3=C2N2CCC3CC2)c1 (stereo not drawn)	inactive	–
CCOC(=O)c1sc2nc3c(cc2c1N)COC(C)(CC)C3 (stereo not drawn)	10 µM (active)	–
CCCn1nc(Oc2nc(NCC)nc(NCC)n2)ccc1=O	inactive	–
C#CCCCO/N=C1/C[C@@H](O)[C@@H](O)[C@@H]2[C@@H]3C(=O)N(C4CCCCC4)C(=O)[C@H]3CC[C@H]12	–	6.11% [at 11.4 µM]
CN(C)c1cc2c(Nc3ccc4c(cnn4Cc4ccccc4)c3)ncnc2cn1	12.6 µM (active)	–
CCOC(=O)N1CCN(C(=O)c2ccc3c(=O)n(-c4ccc(OC)cc4)c(=S)[nH]c3c2)CC1	inactive	–
COc1cccc(-c2nc(NCc3cccnc3)c3ccccc3n2)c1	–	-29.9% [at 2.29 µM]
COc1ccc(-c2cc(C(F)(F)F)nc(SCc3cccc(C(=O)O)c3)n2)cc1	7.94 µM (active)	–
N[C@H](C(=O)O)c1nn[nH]n1	inactive	–
CCNc1ncc2nc(C)c(=O)n(CCc3ccccc3)c2n1	inactive	–
C[N+](C)(C)CC[N+]1(C)Cc2c(Cl)c(Cl)c(Cl)c(Cl)c2C1	inactive	–
N[C@@H](C(=O)O)c1ccc(C(=O)O)c(O)c1	inactive	–
COc1cccc(-c2nc(NCCNC(C)=O)c3ccccc3n2)c1	–	22.4% [at 2.29 µM]
Cc1ccc(S(=O)(=O)NCc2ccccc2)cc1	inactive	–
CC1CCCCN1c1nc(-c2ccncc2)nc2ccccc12 (stereo not drawn)	0.398 µM (active)	–
Cn1c(=O)c(-c2cc(F)cc(F)c2)nc2cnc(N3CCOCC3)nc21	inactive	–
CCNc1nc(NCC)nc(ON=C(C)C)n1	inactive	–

Structure (SMILES)	AC50	activity, negative = inhibition
C[N+]1(C)CCc2cc(O)c(O)cc2[C@H]1Cc1ccc(O)c(O)c1	–	6.54% [at 11.4 µM]
NC(=O)C1(N2CCCCC2)CCN(C(=S)Nc2ccc(Cl)cc2)CC1	inactive	–
O=C(O)CC[C@@H](C(=O)O)N1C(=O)[C@@H]2[C@@H]3CC[C@H](C3)[C@@H]2C1=O	–	12.5% [at 11.4 µM]
CN(C)c1ncc2nc(-c3cccs3)c(=O)n(-c3ccccc3)c2n1	inactive	–
CSc1nsc(/C=C/Nc2ccc(Cl)cc2)c1C#N	2.24 µM (active)	–
N#CCSc1ncnc2c1cnn2CCO	inactive	–
COc1ccccc1-c1nc(NCc2cccs2)c2ccccc2n1	–	7.82% [at 2.29 µM]
COc1ccccc1NC(=O)Nc1nnc(-c2ccco2)s1	inactive	–
Cc1cnc(CNc2cc(-c3ccccc3C)ncn2)cn1	–	-11.2% [at 2.29 µM]
CCc1c(C)nc2ncnn2c1NCCc1ccc(OC)cc1	1.58 µM (active)	–
COc1ccc2c(c1)CCC1C2CC[C@]2(C)[C@H](NCCCCCCN3C(=O)C=CC3=O)CC[C@@H]12 (stereo partly drawn)	inactive	–
O=C(O)CC[C@@H](C(=O)O)N1C(=O)c2ccccc2C1=O	inactive	–
O=C(O)/C(Cc1ccc([N+](=O)[O-])cc1)=N/O	–	-14.2% [at 11.4 µM]
CCCn1nc(NC(=O)CC(C)C)c2cc3ccccc3nc21	2 µM (active)	–
Cc1ccc(-n2c(C)nnc2SCC(=O)N2CCc3ccccc3C2)cc1C	inactive	–
CC[C@H](C)[C@@H]1O[C@]2(CC[C@@H]1C)C[C@H]1C[C@H](CC=C(C)[C@@H](O[C@H]3C[C@H](OC)[C@H](O[C@H]4C[C@H](OC)[C@H](O)[C@H](C)O4)[C@H](C)O3)[C@@H](C)C=CC=C3CO[C@@H]4[C@@H](O)C(C)=C[C@H](C(=O)O1)[C@@]34O)O2	inactive	–
O=C(O)/C=C\C(=O)N1Cc2cc3ccccc3nc2C1	–	10.3% [at 11.4 µM]
C[C@@H](C(=O)Nc1ccc2ccccc2c1)[C@H]1C[C@]1(C)[C@H](NP(=O)(c1ccccc1)c1ccccc1)c1ccccc1	3.16 µM (active)	–
CCn1c(N)nc2ccccc21	inactive	–
COc1ccc(/C=C/C(=O)c2ccoc2)cc1	28.2 µM (active)	–
CNC[C@@H](SC)c1ccc(O)c(O)c1	–	0.961% [at 11.4 µM]
CCOc1ccc(-c2nnc(-c3ccncc3)o2)cc1	12.6 µM (active)	–
O=C(O)C[n+]1ccccc1	–	6.61% [at 11.4 µM]
